From PubChem BioAssay
Most compounds without a hit are left out; they make up all but 1.1% or so of the library.
VLA-4 inh – inhibition in a human VLA-4 binding assay; P13612; VLA-4 expressing cells, ligand binding flow cytometry; inhibition, % (about 7 µM as worked out from the volumes in the protocol); 330,000 tested, 0.2% active; AID 2557; in the data active = inhibition above about 50%
AGP1-GFP MLPCN – yeast TOR pathway AGP1-GFP modulation | S. cerevisiae AGP1-GFP multiplex flow cytometry, 3 h; GFP as percent of DMSO wells | GFP response vs DMSO, % at 10 µM | 320,000 tested, 0.02% active;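 active = GFP response relative to DMSO above a set limit, near screen average plus 3 SD, cut at about 150% in these data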;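 also: median GFP channel fluorescence of the gated AGP1 strain per well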
RPL19A TOR yeast – yeast TOR pathway RPL19A-GFP modulation; S. cerevisiae RPL19A-GFP strain, flow cytometry, 3 h; active compounds read low; percent response vs DMSO, % at 10 µM; 330,000 tested, 0.3% active; AID 2025;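 active = percent response vs DMSO below 50%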;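 also: median channel GFP fluorescence of the barcoded RPL19A-GFP strain; ratio of sample median GFP to plate DMSO average so 100% = DMSO; lower means less RPL19A-GFP as with rapamycin TOR inhibition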
CIT2 TOR yeast – yeast TOR pathway CIT2-GFP modulation | S. cerevisiae CIT2-GFP strain, flow cytometry, 3 h; 100 means same as DMSO wells | GFP response vs DMSO, % at 10 µM | 320,000 tested, 0.065% active | AID 2029;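 active = GFP response relative to DMSO above a set limit, near the screen mean plus 3 SD, cut at about 150% in these data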;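 also: ratio of well median GFP fluorescence to mean of DMSO wells on the plate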
LAP4-GFP MLPCN – alters LAP4-GFP fluorescence in TOR pathway yeast screen; S. cerevisiae LAP4-GFP multiplex, flow cytometry GFP, 3 h; median GFP as percent of DMSO wells; GFP response vs DMSO, % at 10 µM; 320,000 tested, 0.34% active; AID 2023;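 active = GFP response vs DMSO above a set limit, about the screen mean plus 3 SD, cut at about 150% in these data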
MEP2 TOR yeast – alters MEP2-GFP fluorescence in TOR pathway yeast screen | S. cerevisiae MEP2-GFP strain, flow cytometry GFP, 3 h; 100% = DMSO control level | GFP response vs DMSO, % at 10 µM | 330,000 tested, 0.51% active | AID 2016;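 active = GFP response versus DMSO above a set limit, roughly screen mean plus 3 SD, cut at about 180% in these data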;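 also: median GFP fluorescence of the barcode-gated MEP2-GFP cells per well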
VLA-4 allo CP – human VLA-4 allosteric modulation in cherry picked compounds. shares compounds with VLA-4 inh. U937 cells, HUTS-21 LIBS mAb binding, flow cytometry; LDV ligand present at threefold Kd. inhibition, % at 6.7 µM. 1,300 tested, 2% active. AID 2813; in the data active = inhibition above about 40%;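 also: 0% = ligand without compound and 100% = no ligand background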
* = called active by the depositor; ? = inconclusive; · = not tested or not shown; ! = not active in a repeat; [ ] = remark or other dose.

SMILES | VLA-4 inh | AGP1-GFP MLPCN | RPL19A TOR yeast | CIT2 TOR yeast | LAP4-GFP MLPCN | MEP2 TOR yeast | VLA-4 allo CP
CC(=O)Nc1ccc2c(c1)NC(=O)CC2 | -5 | 107 | 107 | 101 | 103 | 102 | ·
COc1cc(C2Nc3cccc4cccc(c34)N2)ccc1OC(C)=O | 12 | 97 | 90 | 80 | 87 | 84 | ·
COC(=O)c1cn(CC(=O)Nc2ccccc2C)c2ccccc12 | 21 | 94 | 103 | 104 | 81 | 104 | 4
COc1ccc(C(C#N)c2ccc(=O)[nH]n2)cc1 (stereo not drawn) | 55* | 97 | 96 | 92 | 112 | 100 | -9
C/C(CC(=O)Nc1cccc(C(F)(F)F)c1)=N\NC(=O)c1cnccn1 | 5 | 99 | 100 | 96 | 94 | 101 | ·
CCN(CC)CCOCCOC(=O)C1(c2ccccc2)CCCC1 | 57* | 98 | 97 | 96 | 103 | 94 | 2
COC(=O)c1ccc(C(=S)N2CCCCC2)cc1 | 57* | 96 | 108 | 106 | 97 | 99 | 4
Cc1ccccc1COC(=O)CCC1=NS(=O)(=O)c2ccccc2N1 | 4 | 100 | 102 | 102 | 94 | 106 | ·
O=C(/C=C/c1ccccc1)NNc1ccc(Cl)cc1 | 55* | 93 | 102 | 100 | 116 | 109 | 3
Cc1ccc([C@H]2C(C(=O)O)=CC[C@@H](c3cccs3)N2S(=O)(=O)c2ccc(C)cc2)cc1 | 14 | 81 | 88 | 82 | 88 | 83 | ·
CC(=O)c1cc(F)ccc1OCC(=O)Nc1ccc2c(c1)OCO2 | 17 | 93 | 95 | 86 | 101 | 96 | ·
CCN1CCN(CC(O)COc2ccc(C)c(C)c2)CC1 (stereo not drawn) | 92* | 97 | 90 | 83 | 97 | 101 | -4
Cc1cccc(CC(C)NC(=O)c2oc3c(F)cccc3c2C)n1 (stereo not drawn) | 5 | 95 | 101 | 99 | 88 | 97 | ·
O=C(COC(=O)/C=C/c1cccc(Cl)c1)NC1CC1 | 13 | 99 | 104 | 118 | 91 | 101 | ·
CN(Cc1c(F)cccc1Cl)C(=O)c1ccc(NC(=O)CC2SC(N3CCCC3)=NC2=O)cc1 (stereo not drawn) | 1 | 88 | 84 | 77 | 91 | 89 | ·
NS(=O)(=O)c1cc(C(=O)OCC(=O)Nc2ccc(Cl)cc2[N+](=O)[O-])ccc1Cl | 52* | 107 | 101 | 99 | 102 | 99 | 7
CC(=O)N(c1ccccc1C)C1CCCC1 | -3 | 100 | 104 | 107 | 87 | 94 | ·
C[C@]12CCC(=O)C=C1CC[C@@H]1[C@@H]2[C@@H](O)C[C@@]2(C)[C@H]1CC[C@]2(O)C(=O)COC(=O)CCC(=O)O | 53*! | 90 | 99 | 92 | 123 | 98 | 4
COc1ccc(OC)c(C2=Nn3c(nnc3-c3cc(OC)c(OC)c(OC)c3)SC2)c1 | 1 | 74 | 98 | 78 | 103 | 100 | ·
O=C(CSCc1cccc(Br)c1)N=Nc1c(O)[nH]c2ccccc12 | 57* | 110 | 65 | 116 | 165* | 136 | -15
O=C(O)C(Cc1ccccc1)N=C(NS(=O)(=O)c1ccccc1)c1ccccc1 (stereo not drawn) | 9 | 97 | 93 | 93 | 94 | 92 | ·
O=C(O)c1ccccc1NC(=O)C(c1ccccc1)c1ccccc1 | -2 | 103 | 94 | 101 | 100 | 99 | 4
Cc1cc(C)n(-c2nc(NC(C)C)nc(NC(C)C)n2)n1 | 57* | ? | 18*[may fluoresce violet] | ? | 100 | 355*[may fluoresce violet] | 5
Cc1ccc(C)c(NC(=O)c2cc(S(=O)(=O)N3CCCCC3)ccc2N2CCOCC2)c1 | 51* | 94 | 99 | 98 | 104 | 107 | 4
O=C(Cn1cc(C(=O)C2CC2)c2ccccc21)NC1CCCC1 | 58* | 99 | 99 | 100 | 90 | 100 | -4
SMILES | VLA-4 inh | AGP1-GFP MLPCN | RPL19A TOR yeast | CIT2 TOR yeast | LAP4-GFP MLPCN | MEP2 TOR yeast | VLA-4 allo CP
CC(C)CC(=O)N=Nc1c(O)[nH]c2ccccc12 | -4 | 105 | 112 | 102 | 94 | 101 | ·
Cn1c(CNc2nc3ccccc3n2CCN2CCCCC2)nc2ccccc21 | 3 | 101 | 100 | 102 | 95 | 100 | ·
COc1ccc(-c2cc(C3CCN(c4ccc(C(C)=O)cc4[N+](=O)[O-])CC3)[nH]n2)cc1 | 59* | 96 | 99 | 94 | 108 | 111 | 16
Cc1ccc(-c2nc(C=Nc3cccc(C)c3)c(O)o2)cc1 | -5 | 88 | 89 | 89 | 88 | 87 | ·
CC(=O)Nc1ccc(S(=O)(=O)N2CCCCC2c2cccnc2)cc1 (stereo not drawn) | 14 | 90 | 92 | 73 | 84 | 93 | ·
CC1CC(C)CN(C(=O)C2CCC(CNS(=O)(=O)c3ccccc3)CC2)C1 (stereo not drawn) | 24 | 97 | 108 | 91 | 100 | 116 | ·
CC(=O)c1ccc(S(=O)(=O)Nc2ccc(C(=O)N(C)CC(=O)Nc3cccc(C)c3C)cc2)cc1 | -5 | 101 | 98 | 94 | 111 | 105 | ·
COc1cccc(C(=O)NCC2(c3ccccc3)CCCC2)c1OC | 14 | 96 | 101 | 108 | 100 | 105 | ·
C[C@@H](NC(=O)[C@@H]1Cc2ccccc2CN1)C(=O)NC1CCCCC1 | 51* | 106 | 100 | 105 | 101 | 107 | -1
COC(=O)c1ccccc1NC(=O)c1ccc(COc2ccccc2)o1 | 3 | 93 | 99 | 96 | 106 | 92 | ·
CN(CC(=O)Nc1ccccc1Cl)C(=O)COC(=O)C1=COCCO1 | -5 | 99 | 96 | 113 | 103 | 114 | ·
CC(C)Oc1ccccc1C1CC(=O)Nc2cc3c(cc21)OCO3 (stereo not drawn) | 57* | 104 | 92 | 80 | 92 | 95 | 42*
O=C(Nc1ccc(F)cc1)C1CCN(C(=O)c2ccc(F)cc2)CC1 | 3 | 100 | 98 | 107 | 93 | 100 | 0
Cc1ccc(C(=C2C3C=CC2C2C(=O)NC(=O)C32)c2ccc(C)cc2)cc1 (stereo not drawn) | 56* | 104 | 100 | 100 | 103 | 98 | 6
C#CC1CN(Cc2ccccc2)CC(C#C)N1C (stereo not drawn) | 62* | 105 | 100 | 99 | 102 | 99 | 3
CCCC(=O)Nc1cccc(Oc2nc(C)cc(C)c2C#N)c1 | 89* | 112 | 90 | 108 | 108 | 114 | 1
CC[C@@H]1C=C(C(=O)O)[C@H](c2ccc(C)cc2)N1S(=O)(=O)c1ccc(C)cc1 | 36 | 102 | 97 | 100 | 107 | 97 | 0
CC(OC(=O)c1ccccc1O)C(=O)Nc1cccc(Cl)c1 (stereo not drawn) | 6 | 108 | 103 | 103 | 100 | 106 | 1
